The panel holds about 79,000 compounds, 15% with a hit somewhere; the sample as a whole holds those more often. A number with no mark means an inactive call. The source made the active and inactive calls. Rule as the data show it: active = growth inhibition above about 70%; inactive = the rest.
Key:
[1] = NCI Yeast Anticancer Drug Screen. Data for the rad50 strain (AID 155);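 also: 0% = growth of vehicle-only cultures of the same strain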; conditions: S. cerevisiae rad50 strain growth inhibition, hits give high values
Outline: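 A DNA repair-deficient yeast mutant serves as the test organism; compound-induced growth inhibition is calculated against vehicle-treated cells.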

[2] = NCI Yeast Anticancer Drug Screen. Data for the mec2-1 strain (AID 157); conditions: S. cerevisiae mec2-1 strain, hits give high values
Outline: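 Compounds were applied to mec2-1 yeast cells. Their growth was then compared with that of vehicle-treated cultures to give growth inhibition.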

[3] = NCI Yeast Anticancer Drug Screen. Data for the sgs1 mgt1 strain (AID 161);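 also: 0% = growth of cultures given vehicle only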; conditions: S. cerevisiae sgs1 mgt1 strain, hits give high values
Outline: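 Growth of a repair-deficient yeast mutant was monitored after compound treatment and expressed as inhibition relative to vehicle-treated cultures.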

[4] = NCI Yeast Anticancer Drug Screen. Data for the cln2 rad14 strain (AID 165);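 also: 0% = growth equal to vehicle treated cultures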; conditions: S. cerevisiae cln2 rad14 strain, hits give high values
Outline: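 Strain: cln2 rad14 yeast, altered in cell cycle control and DNA damage repair. Read-out: growth inhibition vs vehicle.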

[5] = NCI Yeast Anticancer Drug Screen. Data for the bub3 strain (AID 167); conditions: S. cerevisiae bub3 mutant strain, hits give high values
Outline: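 Inhibition values come from growth of compound-treated mutant yeast normalised to vehicle-treated controls.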

[6] = NCI Yeast Anticancer Drug Screen. Data for the mlh1 rad18 strain (AID 175); conditions: S. cerevisiae mlh1 rad18 strain growth inhibition, hits give high values
Outline: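 A repair-deficient yeast strain is exposed to test compound, and growth is scored relative to vehicle-treated controls.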

[7] = at 5.0 µM (retest, dose inferred, filed as 0.5)
[8] = at 50.0 µM (retest, dose inferred, filed as 5.0)

In the case of `CN1CCN(c2ccc3nc(-c4ccc5nc(-c6ccc(N(C)CCCl)cc6)[nH]c5c4)[nH]c3c2)CC1`, the growth inhibition [1, 7] is reported as 1%, the growth inhibition [1, 8] is reported as 99% (active) and the growth inhibition ([1]; at 50.0 µM) is reported as 98.4% (active). For the same compound, the growth inhibition [2, 7] was -10%, the growth inhibition [2, 8] was 99% (active) and the growth inhibition ([2]; at 50.0 µM) was 98.8% (active). For the same compound, the growth inhibition [3, 7] was -7%, the growth inhibition [3, 8] was 99% (active) and the growth inhibition ([3]; at 50.0 µM) was 98.8% (active). For the same compound, the growth inhibition [4, 7] was 47%, the growth inhibition [4, 8] was 99% (active) and the growth inhibition ([4]; at 50.0 µM) was 98.6% (active). The growth inhibition [5, 7] was -18%, the growth inhibition [5, 8] was 99% (active) and the growth inhibition ([5]; at 50.0 µM) was 98.8% (active). The growth inhibition [6, 7] was -16%, the growth inhibition [6, 8] was 99% (active) and the growth inhibition ([6]; at 50.0 µM) was 98.4% (active).

For `CC(=O)[O][Hg][c]1c(C)c(C)cc(C)c1C`, the growth inhibition [1, 7] was 99% (active), the growth inhibition [1, 8] was 96% (active) and the growth inhibition ([1]; at 50.0 µM) was 90.1% (active). For the same compound, the growth inhibition [2, 7] was 100% (active), the growth inhibition [2, 8] was 98% (active) and the growth inhibition ([2]; at 50.0 µM) was 91.2% (active). The growth inhibition [3, 7] was 99% (active), the growth inhibition [3, 8] was 98% (active) and the growth inhibition ([3]; at 50.0 µM) was 87.7% (active). For the same compound, the growth inhibition [4, 7] was 99% (active), the growth inhibition [4, 8] was 98% (active) and the growth inhibition ([4]; at 50.0 µM) was 85.7% (active). The growth inhibition [5, 7] was 99% (active), the growth inhibition [5, 8] was 97% (active) and the growth inhibition ([5]; at 50.0 µM) was 84.2% (active). For the same compound, the growth inhibition [6, 7] was 99% (active), the growth inhibition [6, 8] was 96% (active) and the growth inhibition ([6]; at 50.0 µM) was 76.2% (active).

With `C1=CC2CCC[N-]C2N1.C1=CC2CCC[N-]C2N1.[I][Pt+2][I]` (stereo not given) the growth inhibition [1, 7] was 4%, the growth inhibition [1, 8] was 99% (active) and the growth inhibition ([1]; at 50.0 µM) was 99% (active). The growth inhibition [2, 7] was 9%, the growth inhibition [2, 8] was 99% (active) and the growth inhibition ([2]; at 50.0 µM) was 99.5% (active). For the same compound, the growth inhibition [3, 7] was 10%, the growth inhibition [3, 8] was 99% (active) and the growth inhibition ([3]; at 50.0 µM) was 34.5%. The growth inhibition [4, 7] was 21%, the growth inhibition [4, 8] was 99% (active) and the growth inhibition ([4]; at 50.0 µM) was 98.2% (active). For the same compound, the growth inhibition [5, 7] was 6%, the growth inhibition [5, 8] was 99% (active) and the growth inhibition ([5]; at 50.0 µM) was 99% (active). The growth inhibition [6, 7] was 23%, the growth inhibition [6, 8] was 99% (active) and the growth inhibition ([6]; at 50.0 µM) was 98.8% (active).

For `CC(C)c1ccc(C(c2c(O)c3ccccc3oc2=O)c2c(O)c3ccccc3oc2=O)cc1`, the growth inhibition [1, 7] was 3%, the growth inhibition [1, 8] was 91% (active) and the growth inhibition ([1]; at 50.0 µM) was 98.5% (active). For the same compound, the growth inhibition [2, 7] was -5%, the growth inhibition [2, 8] was 95% (active) and the growth inhibition ([2]; at 50.0 µM) was 97.9% (active). For the same compound, the growth inhibition [3, 7] was -10%, the growth inhibition [3, 8] was 95% (active) and the growth inhibition ([3]; at 50.0 µM) was 98.7% (active). The growth inhibition [4, 7] was -4%, the growth inhibition [4, 8] was 98% (active) and the growth inhibition ([4]; at 50.0 µM) was 99.3% (active). For the same compound, the growth inhibition [5, 7] was -9%, the growth inhibition [5, 8] was 92% (active) and the growth inhibition ([5]; at 50.0 µM) was 98.6% (active). The growth inhibition [6, 7] was -11%, the growth inhibition [6, 8] was 97% (active) and the growth inhibition ([6]; at 50.0 µM) was 98.4% (active).

Work on `CC(=O)C(CN(C)Cc1ccccc1)C(c1ccccc1)c1c(O)c2ccccc2oc1=O` (stereo not given) yielded a growth inhibition [1, 7] of 26%, a growth inhibition [1, 8] of 26% and a growth inhibition ([1]; at 50.0 µM) of 68.5%. For the same compound, the growth inhibition [2, 7] was 1%, the growth inhibition [2, 8] was 1% and the growth inhibition ([2]; at 50.0 µM) was 56.2%. The growth inhibition [3, 7] was 24%, the growth inhibition [3, 8] was 24% and the growth inhibition ([3]; at 50.0 µM) was 71.7% (active). The growth inhibition [4, 7] was -9%, the growth inhibition [4, 8] was -9% and the growth inhibition ([4]; at 50.0 µM) was 47.5%. The growth inhibition [5, 7] was -1%, the growth inhibition [5, 8] was -1% and the growth inhibition ([5]; at 50.0 µM) was 70.7% (active). For the same compound, the growth inhibition [6, 7] was 11%, the growth inhibition [6, 8] was 11% and the growth inhibition ([6]; at 50.0 µM) was 76.5% (active).

For `CO[C@@]12[C@@H]3N[C@@H]3CN1C1=C(C(=O)C(N(C)c3ccc(O)cc3)=C(C)C1=O)[C@@H]2COC(N)=O`, the growth inhibition [1, 7] was 21%, the growth inhibition [1, 8] was 64% and the growth inhibition ([1]; at 50.0 µM) was 81.9% (active). For the same compound, the growth inhibition [2, 7] was 24%, the growth inhibition [2, 8] was 70% (active) and the growth inhibition ([2]; at 50.0 µM) was 76% (active). For the same compound, the growth inhibition [3, 7] was -7%, the growth inhibition [3, 8] was 44% and the growth inhibition ([3]; at 50.0 µM) was 68.4%. For the same compound, the growth inhibition [4, 7] was 1%, the growth inhibition [4, 8] was 62% and the growth inhibition ([4]; at 50.0 µM) was 65%. It also gave a growth inhibition [5, 7] of -5%, a growth inhibition [5, 8] of 30% and a growth inhibition ([5]; at 50.0 µM) of 53.2%. For the same compound, the growth inhibition [6, 7] was 33%, the growth inhibition [6, 8] was 96% (active) and the growth inhibition ([6]; at 50.0 µM) was 83.2% (active).

For `CN(C=O)C(=S)[S][Sb]([S]C(=S)N(C)C=O)[S]c1nc2ccc(N=Nc3ccc(NS(=O)(=O)c4ccc(NC(=O)C(N5CC5)(N5CC5)N5CC5)cc4)cc3)cc2s1`, the growth inhibition [1, 7] was 4%, the growth inhibition [1, 8] was 6% and the growth inhibition ([1]; at 50.0 µM) was 99.2% (active). The growth inhibition [2, 7] was 0%, the growth inhibition [2, 8] was -5% and the growth inhibition ([2]; at 50.0 µM) was 99.3% (active). For the same compound, the growth inhibition [3, 7] was -1%, the growth inhibition [3, 8] was 20% and the growth inhibition ([3]; at 50.0 µM) was 99.5% (active). The growth inhibition [4, 7] was 4%, the growth inhibition [4, 8] was 3% and the growth inhibition ([4]; at 50.0 µM) was 98.7% (active). For the same compound, the growth inhibition [5, 7] was 2%, the growth inhibition [5, 8] was 8% and the growth inhibition ([5]; at 50.0 µM) was 99.2% (active). The growth inhibition [6, 7] was 0%, the growth inhibition [6, 8] was 4% and the growth inhibition ([6]; at 50.0 µM) was 99.2% (active).

With `C[C@]12Cc3cn4ncnc4nc3CC1CC[C@@H]1[C@@H]2CC[C@]2(C)C(O)CC[C@@H]12` (stereo not given in full) the growth inhibition [1, 7] was 21%, the growth inhibition [1, 8] was 97% (active) and the growth inhibition ([1]; at 50.0 µM) was 97.5% (active). For the same compound, the growth inhibition [2, 7] was 24%, the growth inhibition [2, 8] was 99% (active) and the growth inhibition ([2]; at 50.0 µM) was 95% (active). For the same compound, the growth inhibition [3, 7] was 60%, the growth inhibition [3, 8] was 99% (active) and the growth inhibition ([3]; at 50.0 µM) was 98% (active). For the same compound, the growth inhibition [4, 7] was 25%, the growth inhibition [4, 8] was 91% (active) and the growth inhibition ([4]; at 50.0 µM) was 78.7% (active). For the same compound, the growth inhibition [5, 7] was 24%, the growth inhibition [5, 8] was 97% (active) and the growth inhibition ([5]; at 50.0 µM) was 97% (active). The growth inhibition [6, 7] was 48%, the growth inhibition [6, 8] was 98% (active) and the growth inhibition ([6]; at 50.0 µM) was 98.6% (active).

With `C[CH2][Sn]([CH2]C)[O][Sn]([Cl])([CH2]C)[CH2]C` the growth inhibition [1, 7] was 51%, the growth inhibition [1, 8] was 96% (active) and the growth inhibition ([1]; at 50.0 µM) was 87.9% (active). The growth inhibition [2, 7] was 35%, the growth inhibition [2, 8] was 97% (active) and the growth inhibition ([2]; at 50.0 µM) was 88.3% (active). The growth inhibition [3, 7] was 37%, the growth inhibition [3, 8] was 97% (active) and the growth inhibition ([3]; at 50.0 µM) was 87.5% (active). The growth inhibition [4, 7] was 19%, the growth inhibition [4, 8] was 91% (active) and the growth inhibition ([4]; at 50.0 µM) was 84% (active). The growth inhibition [5, 7] was 39%, the growth inhibition [5, 8] was 96% (active) and the growth inhibition ([5]; at 50.0 µM) was 83.3% (active). The growth inhibition [6, 7] was 75% (active), the growth inhibition [6, 8] was 97% (active) and the growth inhibition ([6]; at 50.0 µM) was 86.7% (active).

For `Cc1ccc(NC(=O)CBr)cc1`, the growth inhibition [1, 7] was 92% (active), the growth inhibition [1, 8] was 99% (active) and the growth inhibition ([1]; at 50.0 µM) was 99.1% (active). For the same compound, the growth inhibition [2, 7] was 97% (active), the growth inhibition [2, 8] was 100% (active) and the growth inhibition ([2]; at 50.0 µM) was 99.2% (active). The growth inhibition [3, 7] was 97% (active), the growth inhibition [3, 8] was 97% (active) and the growth inhibition ([3]; at 50.0 µM) was 99.2% (active). For the same compound, the growth inhibition [4, 7] was 97% (active), the growth inhibition [4, 8] was 99% (active) and the growth inhibition ([4]; at 50.0 µM) was 98.8% (active). For the same compound, the growth inhibition [5, 7] was 95% (active), the growth inhibition [5, 8] was 99% (active) and the growth inhibition ([5]; at 50.0 µM) was 99% (active). For the same compound, the growth inhibition [6, 7] was 94% (active), the growth inhibition [6, 8] was 98% (active) and the growth inhibition ([6]; at 50.0 µM) was 99% (active).

Reference: PubChem BioAssay (NCI)
